# Rows were chosen to be rich in hits. Some 7.4% of all compounds tested hit in one or more screens of this group.
# Rab9 promoter act: activators of Rab9 promoter; Huh7 Rab9 promoter-luciferase reporter, luminescence, 24 h; 2.8% of 320,000 active; AID 485297; Potency, µM (titrated, usually from 9.22 µM), actives largely listed as activators; further: nearly all actives have a fitted effect of over 60% in size
#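 Promoter activation is measured as luciferase luminescence in Huh7 cells stably transfected with a Rab9 promoter–luciferase construct, following 24 h compound exposure at 37 °C and 10 min reagent incubation at ambient temperature.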
# ELG1 genotox: induces genotoxicity in HEK293T cells with luciferase-tagged ELG1 | Potency, µM (highest dose often 46 µM), most hits filed as activators | AID 504466 | HEK293T ELG1-luciferase reporter, luminescence, 16 h | 1.3% of 330,000 active; further: nearly all actives have a fitted effect of over 60% in size
#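 Genotoxic stress is detected as increased luminescence from luciferase-tagged ELG1 in HEK293T cells, measured with ONE-Glo after a 16 hr treatment at 37 °C.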
# NPC1 promoter act: NPC1 promoter activation; Potency, µM (highest dose often 9.22 µM), usual class: activators; AID 485313; 2.4% of 320,000 active; Huh7 NPC1 promoter luciferase reporter, 24 h; further: nearly all actives have a fitted effect of over 60% in size
#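 Quantitative HTS used a cell-based reporter: Huh7 cells stably bearing the NPC1 promoter upstream of luciferase were treated with compounds for 24 h, and promoter activation was read as luminescence.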
# FLuc counter: firefly luciferase modulation, counter-screen for miR-21 project. P08659. purified FLuc, Km substrates, luminescence inhibition. Potency, µM (titrated, usually from 57.5 µM), most hits filed as inhibitors. 6.9% of 360,000 active; further: nearly all actives have a fitted effect of over 55% in size
# Target sequence (P08659 whole entry, looked up): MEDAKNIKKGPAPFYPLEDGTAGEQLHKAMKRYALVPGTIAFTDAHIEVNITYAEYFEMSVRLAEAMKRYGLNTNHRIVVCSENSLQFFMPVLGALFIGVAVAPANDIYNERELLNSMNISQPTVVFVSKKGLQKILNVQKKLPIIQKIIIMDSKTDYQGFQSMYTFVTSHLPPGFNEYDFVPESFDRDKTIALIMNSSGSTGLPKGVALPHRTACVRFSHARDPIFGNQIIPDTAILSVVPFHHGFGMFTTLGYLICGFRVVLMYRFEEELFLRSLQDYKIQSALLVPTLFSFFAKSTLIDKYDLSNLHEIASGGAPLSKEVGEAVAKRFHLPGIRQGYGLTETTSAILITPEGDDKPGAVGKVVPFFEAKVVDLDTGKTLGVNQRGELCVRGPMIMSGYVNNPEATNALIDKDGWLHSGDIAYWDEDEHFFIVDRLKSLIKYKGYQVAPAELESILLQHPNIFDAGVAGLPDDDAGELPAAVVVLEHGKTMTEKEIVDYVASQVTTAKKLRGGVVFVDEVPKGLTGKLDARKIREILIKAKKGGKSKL
#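 Biochemical qHTS of compounds, final roughly 60 µM downward over six points, against 10 nM purified firefly luciferase using Km concentrations of substrates (10 uM D-luciferin, 10 uM ATP) in Tris acetate pH 7.5 buffer; luminescence output.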
# SMN2 splice enh: increases expression of the SMN2 splice variant | Potency, µM (series often up to 46.1 µM), usual class: activators | 2.8% of 210,000 active | HEK293 SMN2-luciferase splicing reporter, luminescence, 30-36 h; further: nearly all actives have a fitted effect of over 55% in size
#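 qHTS luciferase splicing reporter: luminescence rises when SMN2 exon 7 is included in transfected HEK293 cells. Compound exposure lasted 30-36 h at 37C, with 4.5 mM final sodium butyrate as control, followed by a ONE-Glo read.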
# Hits are given with their value; . = inactive; ? = inconclusive; / = no result given; ! = repeats disagree; [ ] = another dose, or the depositor's remark. The call rests on the fitted dose curve; in most records, active means well fitted curve in the direction sought with a large enough effect; inconclusive means small, poorly fitted or top-dose-only effect, or another doubt; inactive means no such curve, though single readings can be large; an effect the other way counts as inactive or inconclusive.
SMILES,Rab9 promoter act,ELG1 genotox,NPC1 promoter act,FLuc counter,SMN2 splice enh
Nc1ccc(Cl)cc1N,/,/,/,/,7.1µM
CC(C)(C)n1cccc1/C=C1\C(=O)NC(=O)N(c2ccccc2)C1=O,.,.,.,24µM,.
CCN1C(=O)C(=Cc2cc(C)n(C3CC3)c2C)C(=O)N(CC)C1=S,.,.,.,.,.
O=c1[nH]c(=S)[nH]c(O)c1N=Nc1ccc(OC(F)F)cc1,2µM,?,?,5.4µM,13µM
CCOC(=O)C1CCCN(C(=O)c2ccc3oc(Cc4ccccc4)nc3c2)C1 (stereo not given),4.5µM,?,3.5µM,12µM,/
COc1ccc(P2(=O)Nc3ccccc3N2)cc1,.,.,.,7.6µM,.
O=C1NC(=O)N(c2ccc3c(c2)OCO3)C(=O)/C1=C/c1ccsc1,.,.,.,19µM,.
O=C(N1CCOCC1)C1(c2ccccc2)CCNCC1,/,/,/,/,.[9.22 µM]
Cc1ccc(C(=O)Nc2c(C(=O)Nc3ccc(C)c(C)c3)sc3nc(C)cc(C)c23)cc1,/,/,/,11µM,13µM
CC(C)c1ccc(C(c2c(O)c3ccccc3oc2=O)c2c(O)c3ccccc3oc2=O)cc1,/,/,/,/,.[9.22 µM]
[N-]=[N+]=CC(=O)CC[C@H](N)C(=O)O,/,/,/,/,.[9.22 µM]
CNc1ccc2oc(C[C@@H]3OC4(CC[C@@H]3C)O[C@H]([C@@H](C)C(=O)c3ccc[nH]3)[C@H](C)C[C@H]4C)nc2c1C(=O)O (stereo not given in full),/,/,/,/,.
CN(C)c1ccc(CCN2CCOCC2)cc1,.,?,.,17µM,/
C/C(=C\c1ccc(N(C)C)cc1)[N+](=O)[O-],.,.,.,?,.
COc1ccc(CN2C(=O)NC(=O)/C(=C/c3ccc([N+](=O)[O-])o3)C2=O)cc1,.,.,.,19µM,.
CN(C)C(=O)Oc1ccc2c(c1)O/C(=C\c1cccc([N+](=O)[O-])c1)C2=O,.,.,.,.,/
CCOc1ccc(-c2cc(C(=O)N3CCN(c4cccc(C(F)(F)F)c4)CC3)c3ccccc3n2)cc1,/,/,/,2.4µM,/
S=P(C1CCCCC1)(C1CCCCC1)[C@H](c1cccnc1)N1CCCC1,/,/,/,/,.[9.22 µM]
NCCP(=O)(O)O,/,/,/,/,.[9.22 µM]
CNC(=O)Oc1ccc(-c2cn3cc(C)ccc3n2)cc1,0.32µM,?,0.35µM,0.34µM,1.8µM
c1cncc(CNc2cc(-c3ccc4c(c3)OCO4)ncn2)c1,/,/,/,/,10µM
Clc1ccc(C(c2ccc(Cl)cc2)C(Cl)Cl)cc1,/,/,/,/,.
CCOc1ccc(OC(=O)c2ccc3c(=O)n4c(nc3c2)CCC4)cc1,.,.,.,12µM,/
C=CC(N)=O,/,/,/,/,.
Cc1ccc2nc3c(cc2c1)CC1(C(=O)N(C)C(=O)N(C)C1=O)C1CCCCN31 (stereo not given),.,?,?,5.4µM,?
SMILES,Rab9 promoter act,ELG1 genotox,NPC1 promoter act,FLuc counter,SMN2 splice enh
Cc1cc(/C=C2/C(=O)NC(=O)N(C)C2=O)c(C)n1-c1ccccc1,.,.,.,1.1µM,.
Cc1ccc(O)cc1C,/,/,/,/,.
COc1ccc(C2CC(c3c(O)n(CCc4ccccc4)c(=O)[nH]c3=O)=NN2)cc1OC (stereo not given),.,.,.,19µM,/
O=C1NC(=O)C(=Cc2ccc(-c3cc(Cl)ccc3[N+](=O)[O-])o2)C(=O)N1,.,.,.,15.1µM,.
O=c1[nH]c(=S)[nH]c(O)c1N=Nc1ccc(S(=O)(=O)N2CCOCC2)cc1,.,.,.,.,/
CC(C)C(=O)CP(=O)(O)O,/,/,/,/,.[9.22 µM]
CCCCN1CC(O)=C(c2nc3ccccc3s2)C1=N,?,.,?,?,.
COc1ccc(NC2=NC(C)(C)CS2)cc1,?,?,?,?,11µM
Cc1cc(/C=C2\C(=O)NC(=O)N(c3ccccc3)C2=O)c(C)n1-c1ccc(C(=O)O)c(Cl)c1,.,.,.,.,/
Nc1cccc2ccccc12,/,/,/,/,.
O=C(O)c1cn(Cc2ccccc2)nc1-c1ccccc1,.,.,.,.,.
COc1ccc(NC2=NCC(C)S2)cc1 (stereo not given),.,.,.,.,.
C=CCn1c(O)c(C(CC)=Nc2cc(OC)ccc2OC)c(=O)[nH]c1=O,.,23.1µM,.,.,?
O=C1NC(=S)N(c2ccc(F)cc2)C(=O)/C1=C\c1ccoc1,.,.,.,24µM,/
c1nc[nH]n1,/,/,/,/,.
CN(C)C(=O)Oc1ccc2c(c1)O/C(=C\c1ccc(Cl)cc1)C2=O,4.5µM,?,?,?,/
CCOc1ccc2nc(NC(=O)c3cccn(Cc4ccccc4)c3=O)sc2c1,/,/,/,6µM,/
CN(C)c1ccc(C(=O)c2ccc(N(C)C)cc2)cc1,.,23µM,.,13µM,.
CCn1nc(-c2ccccc2)nc2c(=O)n(C)c(=O)nc1-2,.,.,.,?,7.1µM
Cc1cccc(N2CCc3c2nc2ccccc2c3N)c1,.,.,.,21µM,.
Cc1ccc(-c2nc3ccccc3c(=O)n2-c2ccc(O)cc2)cc1,.,.,.,.,.
CCCCCCCCCCCCCC(=O)O[C@@H]1[C@@H](C)[C@@]2(O)[C@H](C=C(CO)C[C@]3(O)C(=O)C(C)=C[C@@H]23)[C@@H]2C(C)(C)C12OC(C)=O (stereo not given in full),/,/,/,/,.
O=C1NC(=O)N(c2ccccc2)C(=O)/C1=C/C=C/c1ccco1,.,.,.,?,/
CCc1ccc(-c2nn(Cc3ccccc3)cc2C=O)cc1,1µM,?,2.5µM,6.7µM,14µM
O=C(c1cc(-c2ccccc2)nc2ccccc12)N1CCC2(CC1)OCCO2,.,.,.,?,.
SMILES,Rab9 promoter act,ELG1 genotox,NPC1 promoter act,FLuc counter,SMN2 splice enh
COc1ccccc1CN1CCCC2(CCN(C(=O)Oc3ccccc3)CC2)C1,/,/,/,/,.
Cc1cc(/C=C2\C(=O)NC(=O)N(c3ccc(F)cc3)C2=O)c(C)n1-c1cccc(C(=O)O)c1,.,.,.,?,/
CCOC(=O)c1sc(=NC(=O)c2ccc(C)c(C)c2)n(C)c1C,2µM,12µM,3.2µM,?,.
CC(C)(C)c1ccc(OCCON2C(=O)CCC2=O)c(Cl)c1,.,?,.,15.1µM,.
CC1N(P(=O)(c2ccccc2)c2ccccc2)CC(O)(c2ccccc2)CC12CC2 (stereo not given),/,/,/,/,.
O=C1NC(=O)C(=Cc2cccc(OCCOc3ccccc3)c2)C(=O)N1,0.32µM,?,0.56µM,15µM,/
COc1cc2[nH]c(=O)n(Cc3ccc(C(=O)NC4CCCC4)cc3)c(=O)c2cc1OC,.,?,.,.,.
O=C(COC(=O)Cc1ccccc1)Nc1ccc(SC(F)F)cc1,.,.,.,19µM,.
COC(=O)c1c(C)ccc2c(O)c3c(cc12)C(=O)c1c2c(cc(O)c1C3=O)[C@@]1(C)O[C@@](C)(O2)[C@@H](O)[C@H](N(C)C)[C@H]1O,/,/,/,/,.[9.22 µM]
CN(C)c1ccc(/C=C/C=C2/C(=O)NC(=O)N(c3ccccc3)C2=O)cc1,.,.,.,4.3µM,/
CNC(=O)Oc1ccc(-c2cn3cc(Cl)ccc3n2)cc1,0.631µM,?,0.891µM,1.07µM,5.01µM
